The whole screen tested about 68,000 compounds, of which about 2,700 (4%) showed an effect of 50% or more. Shown is part of a subset that was picked to be rich in strong results.

This assay has as its system Plasmodium berghei. As to the kind of experiment: Screen against P. berghei liver stage (PbLuc), transformed with Luciferase, at 2uM. The format is functional, HepG2. Particulars: tested at 2 uM.
For the compound `Cc1cc(Cc2ccccc2)cc(C2CCCNC2)n1` (stereo not drawn), the INHIBITION was found to be -24.98%.

For the compound `Cc1cc(C)c(C(=O)N2CCCC(C(=O)CCc3ccccc3)C2)cn1` (stereo not drawn), the INHIBITION worked out at 0.73%.

For `CC(=O)Nc1nc(C(=O)N2CCCC(n3nc(C)cc3C)C2)cs1` (stereo not drawn), the INHIBITION is -45.23%.

Take `CC(=O)N1CCC(N2CCOC(CC3CCCCC3)C2)CC1` (stereo not drawn): the INHIBITION is given as 56.69%.

For the compound `CN(Cc1cccs1)C1CCC[C@@H]2CN(C(=O)c3cccn3C)C[C@H]12` (stereo partly drawn), the INHIBITION is recorded as 6.33%.

For the compound `CS(=O)(=O)NCc1cc(-c2cc(F)cc(F)c2)nc(N2CC[C@H](O)C2)n1`, the INHIBITION is reported as 4.66%.

In the case of `Cc1cnc(CN(C)C2CCN(CC(=O)Nc3nccs3)C2)o1` (stereo not drawn), the INHIBITION worked out at 23.24%.

Consider `Cc1nc(NCc2nncn2C2CC2)c2c(CC(C)C)csc2n1`, for which the INHIBITION turned out to be 36.86%.

Take `COc1cccn(CC(=O)N(C)CCSC)c1=O`: the INHIBITION is listed as 21.97%.

Take `COc1cccc2ccc(CN3CCN(c4ccncc4)CC3)nc12`: the INHIBITION is given as 65.42%.

Turning to `Cn1cnc2c1CCN(c1ccnc(-c3ccccc3)n1)C2`, the INHIBITION is reported as 56.33%.

For the compound `Cc1cccc(C(=O)N2CC[C@H]3C[C@@H](C)O[C@@H]3C2)n1`, the INHIBITION is 1.29%.

For `Cc1cc(C)n(CC2CCCN2C(=O)Cc2c(C)noc2C)n1` (stereo not drawn), the INHIBITION was found to be 51.19%.

With `COCCn1ccc(=O)c(OCC(=O)Nc2cccc(Cl)c2)c1C`, the INHIBITION is listed as 6.41%.

For the compound `COc1cccc2c(=O)n(Cc3cccnc3)cnc12`, the INHIBITION is given as -66.95%.

On to `Nc1nnc(SCC(=O)c2cc3c(cc2Cl)NC(=O)C3)s1`, for which the INHIBITION is recorded as 9.42%.

For `COCCCNC(=O)CN(C)C(C)c1nc(C(C)C)no1` (stereo not drawn), the INHIBITION came out at 60.79%.

Consider `CC[C@@H](CO)NC(=O)c1coc(COc2ccc(OC)cc2)n1`, for which the INHIBITION amounted to 53.26%.

Turning to `OC1CCN(Cc2c(-c3ccco3)[nH]c3ncccc23)CC1`, the INHIBITION is listed as 8.09%.

On to `Cc1cccc(-n2nc(CC(C)C)nc2CCC(=O)N(C)C)c1`, for which the INHIBITION worked out at 8.13%.

Take `c1csc(CN2C[C@@H]3OCCN(CC4CCCO4)[C@@H]3C2)c1` (stereo partly drawn): the INHIBITION is 20.13%.

As for `CO[C@@H]1CC[C@@H](NC(=O)c2ccc(OCCN3CCCC3)cc2)[C@H]1O`, the INHIBITION is recorded as -1.51%.

For the compound `Fc1cccc(Nc2nc(N3CCCC3)nc3c2CNCC3)c1`, the INHIBITION amounted to 32.67%.

For the compound `Cc1ccc(CN2CCn3c(C(=O)N(C)C)cnc3C2)cc1`, the INHIBITION is recorded as 7.77%.

As to `CC(C)c1nc2cc(NC(=O)c3n[nH]c4c3CCC4)ccc2n1C`, the INHIBITION is recorded as -12.41%.

As for `CN(C)C(=O)c1cccc(CN2CCOC(Cn3cccn3)C2)c1` (stereo not drawn), the INHIBITION is -21.39%.

On to `CNS(=O)(=O)c1ccc(CN2CCN3CCNC(=O)C3C2)cc1` (stereo not drawn), for which the INHIBITION was -43.5%.

`CCn1ccnc1C1CCCN(C(=O)c2sc(C)nc2C)C1` (stereo not drawn): the INHIBITION is listed as 58.56%.

With `O=C(NC[C@]1(O)CCN(Cc2ccccc2F)C[C@H]1O)c1c[nH]cn1`, the INHIBITION was 38.96%.

Turning to `Nc1nccc(NCc2cc3n(n2)CCCN(C(=O)C2CCC2)C3)n1`, the INHIBITION worked out at 4.47%.

Consider `CCc1ccc(CCC(=O)N2CCOCC2c2ncon2)cc1` (stereo not drawn), for which the INHIBITION is -45.23%.

Take `CCN(Cc1ccc(C#N)cc1F)C(=O)C(C)(C)C`: the INHIBITION is 0.53%.

For `Cc1nc(C)n(CCC(=O)N2CCc3ncc(Cl)cc3C2)n1`, the INHIBITION turned out to be 40.31%.

On to `COCC(=O)N[C@H]1C[C@@H](Cc2cc(CN3CCOCC3)on2)C1(C)C`, for which the INHIBITION is recorded as 19.39%.

For the compound `O=C(CCNc1ncccn1)NCc1csc(Br)c1`, the INHIBITION is recorded as 33.47%.

With `N#Cc1ccccc1N1CCCN(C(=O)NCc2cc[nH]n2)CC1`, the INHIBITION turned out to be -13.24%.

Consider `O=C(COCc1ccccc1)N1CCC(OCc2cccnc2)CC1`, for which the INHIBITION was determined as 34.34%.

Take `CC(CCN1CCC(n2cc(CCO)nn2)CC1)c1ccccc1` (stereo not drawn): the INHIBITION is 30.89%.

In the case of `CCN(Cc1cnn(C)c1)C[C@H]1CC[C@@H](Cc2ccc(CO)cc2)O1`, the INHIBITION turned out to be 36.78%.

As to `CC(NC(=O)COc1nc(C(C)(C)C)no1)c1ccco1` (stereo not drawn), the INHIBITION is given as 1.22%.

On to `CCN(CC(F)(F)F)C(=O)C1CCCN(Cc2nc(C)c(C)o2)C1` (stereo not drawn), for which the INHIBITION is recorded as 35.46%.

As to `COc1cccc(COCC(=O)N2CCCC(c3ccn[nH]3)C2)c1` (stereo not drawn), the INHIBITION was 14.97%.

`COc1ccc(C[C@H]2CN(C(=O)c3cnoc3)CC[C@@H]2OC)cc1`: the INHIBITION was -36.05%.

For `Cc1nnc(CN2CCC(Oc3ccc(F)cc3)CC2)o1`, the INHIBITION was -4.89%.

Regarding `O=C(c1c[nH]cn1)N1CCCn2c(nnc2Cn2cccc2)C1`, the INHIBITION was 26.44%.

In the case of `COc1ccc(C(=O)C2CCCN(c3nccc(N)n3)C2)c(C)c1` (stereo not drawn), the INHIBITION worked out at 22.5%.

Consider `O=C(c1ccco1)N1CCCC1C1CCN(Cc2ccccc2)CC1` (stereo not drawn), for which the INHIBITION is recorded as 3%.

Take `CCCS(=O)(=O)N1CCc2nc(N3CCOCC3)nc(N(C)C)c2C1`: the INHIBITION is reported as 40.64%.

Regarding `COc1ccc(C(=O)NC(CC(=O)O)c2cccs2)c(OC)c1` (stereo not drawn), the INHIBITION is 7.01%.

As to `Cc1nc(C)c(C(=O)N2CCCc3c(F)ccc(F)c32)o1`, the INHIBITION was 44.71%.

Regarding `O=C(c1ccc(F)cc1Cl)N1CCC(Nc2cccnn2)CC1`, the INHIBITION is recorded as 8.37%.

In the case of `CC(=O)c1c(F)cccc1NCC(O)c1ccc(F)c(F)c1` (stereo not drawn), the INHIBITION is recorded as 4.26%.

For `Cc1ccc(NC2CCCN(C3Cc4ccccc4C3)C2)nn1` (stereo not drawn), the INHIBITION worked out at 3.91%.

`O=C(c1ccc(F)c(Cl)c1)N1C[C@H]2CC[C@@H](C1)N(Cc1ccccc1)C2`: the INHIBITION came out at -38.33%.

Turning to `O=C(CCC1CCN(C2CSCCSC2)CC1)NCC1CCCO1` (stereo not drawn), the INHIBITION was -15.37%.

Turning to `O=C(C1CCC2(CCN(c3nncs3)CC2)C1)N1CCCC1` (stereo not drawn), the INHIBITION is listed as 58.08%.

In the case of `NC(=O)NCC(=O)N1CCC(c2cc(-c3ccccc3Cl)n[nH]2)CC1`, the INHIBITION came to 39.65%.

Consider `CS(=O)(=O)NCCNC(=O)c1cnc(-c2ccccc2)nc1`, for which the INHIBITION was determined as 73.01%.

With `CCc1nc(C2CCCN(C(=O)C3=NN(C(C)C)C(=O)CC3)C2)no1` (stereo not drawn), the INHIBITION is on record as 52.08%.

Consider `CC(C)(O)CN1CCN(C(=O)c2ccn(-c3cccc(F)c3)n2)CC1`, for which the INHIBITION was 65.76%.

For `O=C(CN1C=Nc2ccccc2S1(=O)=O)NC1CCCCC1`, the INHIBITION was -4.97%.

Consider `CC(C)CN1CCCC1c1cc[nH]n1` (stereo not drawn), for which the INHIBITION amounted to 17.29%.

Consider `OC(CN1CCN(CCOCC(F)(F)F)CC1)c1ccccc1` (stereo not drawn), for which the INHIBITION came to 25.35%.

On to `CCOCCN1CCN(CC(=O)N2CCCC2)CC1CC` (stereo not drawn), for which the INHIBITION amounted to -9.17%.

For the compound `O=C(NC[C@H]1OC[C@@H]2CN(Cc3ccco3)CC[C@@H]21)c1cscn1`, the INHIBITION is given as 66.46%.

In the case of `Cc1cccc(-c2noc(CNC(C)Cn3cc(C)cn3)n2)c1` (stereo not drawn), the INHIBITION is reported as -26.75%.

`Cc1nc(NCC23CCCN2CCC3)cc(C2CCCNC2)n1` (stereo not drawn): the INHIBITION was 35.46%.

Turning to `C/C(NC(=O)c1ccco1)=C1/C(=O)C[C@@H]2[C@H]1C2(C)C`, the INHIBITION is 18.11%.

Values taken from ChEMBL document CHEMBL4513216, “Probing the Open Global Health Chemical Diversity Library for Multistage-Active Starting Points for Next-Generation Antimalarials” (ACS Infect Dis, 2020).
